# Bioassay records: PubChem BioAssay, NMMLSC
# Hits are enriched below; roughly 1.3% of the tested compounds scored in any of these assays.
# MEP2-GFP yeast = yeast TOR pathway MEP2-GFP modulation; S. cerevisiae MEP2-GFP strain, flow cytometry GFP, 3 h; 100% = DMSO control level; GFP response vs DMSO, % at 10 µM; hit rate 0.51% among 330,000; AID 2016;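 active means GFP response versus DMSO above a set limit, roughly screen mean plus 3 SD, cut at about 180% in these data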;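 further: median GFP fluorescence of the barcode-gated MEP2-GFP cells per well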
# LAP4 TOR yeast = alters LAP4-GFP fluorescence in TOR pathway yeast screen | S. cerevisiae LAP4-GFP multiplex, flow cytometry GFP, 3 h; median GFP as percent of DMSO wells | GFP response vs DMSO, % at 10 µM | hit rate 0.34% among 320,000;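 active means GFP response vs DMSO above a set limit, about the screen mean plus 3 SD, cut at about 150% in these data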
# AGP1-GFP MLPCN = yeast TOR pathway AGP1-GFP modulation; S. cerevisiae AGP1-GFP multiplex flow cytometry, 3 h; GFP as percent of DMSO wells; GFP response vs DMSO, % at 10 µM; hit rate 0.02% among 320,000;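 active means GFP response relative to DMSO above a set limit, near screen average plus 3 SD, cut at about 150% in these data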;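 further: median GFP channel fluorescence of the gated AGP1 strain per well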
# CIT2-GFP yeast = yeast TOR pathway CIT2-GFP modulation; S. cerevisiae CIT2-GFP strain, flow cytometry, 3 h; 100 means same as DMSO wells; GFP response vs DMSO, % at 10 µM; hit rate 0.065% among 320,000; AID 2029;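 active means GFP response relative to DMSO above a set limit, near the screen mean plus 3 SD, cut at about 150% in these data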;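 further: ratio of well median GFP fluorescence to mean of DMSO wells on the plate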
# RPL19A-GFP yeast = yeast TOR pathway RPL19A-GFP modulation. S. cerevisiae RPL19A-GFP strain, flow cytometry, 3 h; active compounds read low. hit rate 0.3% among 330,000. AID 2025. percent response vs DMSO, % at 10 µM;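 active means percent response vs DMSO below 50%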;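 further: median channel GFP fluorescence of the barcoded RPL19A-GFP strain; ratio of sample median GFP to plate DMSO average so 100% = DMSO; lower means less RPL19A-GFP as with rapamycin TOR inhibition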
# Efflux pump inh = antifungal efflux pump inhibition, Nile Red retention | S. cerevisiae Candida pump triplex | inhibition, % at 10 µM | hit rate 0.44% among 330,000 | AID 485275;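 active means plate passing quality check with inhibition over a set limit, or well fluorescence over plate mean plus 4 SD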;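 further: Nile Red retained in pooled yeast measured as flow cytometry median fluorescence; 0% = buffer negative control and 100% = Enniatin B positive control; higher means more Nile Red kept so more efflux inhibition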
# Yeast cmpd fluor = compound fluorescence in yeast efflux pump counter-screen | shares compounds with Efflux pump inh | S. cerevisiae AD/pABC3, flow cytometry | fluorescence ratio to DMSO, % at 10 µM | hit rate 4% among 1,700;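 active means fluorescence ratio to DMSO above its plate's cutoff, the plate mean ratio plus 5 SD, cut at about 210% in these data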;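 further: unstained yeast with no Nile Red so the signal is compound autofluorescence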
# CaMdr1 efflux inh = Candida Mdr1 efflux pump inhibition | S. cerevisiae AD/CaMDR1, Nile Red efflux, flow cytometry | inhibition, % at 10 µM | hit rate 1% among 1,700 | shares compounds with Efflux pump inh; in the data active means inhibition above about 26%;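 further: 0% = DMSO vehicle and 100% = reference inhibitor; higher means more Nile Red retained so more efflux inhibition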
# CaCdr2 efflux inh = blocks the Candida albicans Cdr2 efflux pump in yeast. hit rate 4% among 1,700. Nile Red retention ratio vs DMSO, % at 10 µM. S. cerevisiae AD/CaCDR2, Nile Red retention, flow cytometry. shares compounds with Efflux pump inh; in the data active means Nile Red retention ratio vs DMSO above about 190%;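 further: higher ratio means more blocking of Cdr2 efflux of the dye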
# CaCdr1 efflux inh = Candida Cdr1 efflux pump inhibition; shares compounds with Efflux pump inh; S. cerevisiae AD/CaCDR1, Nile Red efflux, flow cytometry; inhibition, % at 10 µM; hit rate 1% among 1,700; AID 588522;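 active means inhibition above the screen-wide mean plus twice its standard deviation, cut at about 32% in these data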
# Active calls of the source: *; ? = inconclusive; . = no result shown.
SMILES,MEP2-GFP yeast,LAP4 TOR yeast,AGP1-GFP MLPCN,CIT2-GFP yeast,RPL19A-GFP yeast,Efflux pump inh,Yeast cmpd fluor,CaMdr1 efflux inh,CaCdr2 efflux inh,CaCdr1 efflux inh
Cc1c(CC(=O)NCC(=O)O)c(=O)oc2cc3c(cc12)CCC(C)(C)O3,98,104,98,93,97,0,.,.,.,.
CC(=O)Nc1sc2c(c1C#N)CCN(Cc1ccccc1)C2,94,103,100,110,95,0,.,.,.,.
OC[C@H]1OC(Nc2ccc(N=Nc3ccccc3)cc2)[C@@H](O)[C@@H](O)[C@@H]1O (stereo not given in full),92,96,83,78,95,0,.,.,.,.
COCCNC(=O)c1cc2c(=O)n3cccc(C)c3nc2n(Cc2ccncc2)c1=N,?,?,?,?,?,0,.,.,.,.
CCCSc1cc(N2CCN(C)CC2)nc(-c2ccc(OC)cc2)n1,130,143,104,102,93,1,82,0,89,0
O=C1CC(c2ccco2)Sc2ccccc2N1 (stereo not given),110,97,95,103,103,0,100,0,112,0
O=C1CCCC(=O)N1c1ccc(O)cc1,97,97,102,101,103,0,.,.,.,.
O=C1NC(Cc2ccccc2)C(=O)Nc2ccc(Br)cc21 (stereo not given),109,100,103,106,109,0,.,.,.,.
Cc1ccc(S(=O)(=O)NN2C(=O)/C(=C/c3cccs3)SC2=S)cc1,96,92,98,90,96,0,98,0,87,0
O=C(c1ccc2c(c1)OCO2)N1CCC2(CC1)Oc1ccc(F)cc1C(=O)C21CC(c2ccccc2)=NO1 (stereo not given),97,107,89,96,97,85*,92,81*,94,50*
Cc1ccc(S(=O)(=O)N(C)C)cc1NC(=O)c1ccccc1SCC(=O)N1CCCC1,116,118,126,117,119,0,.,.,.,.
Cc1cccc(NS(=O)(=O)c2cc(C(=O)N3CCN(C)CC3)ccc2C)c1,99,99,103,102,96,0,.,.,.,.
C=C(C)C1CC=C(C)/C(=N/NC(=O)CNc2ccc(C)cc2C)C1 (stereo not given),93,98,95,80,96,0,.,.,.,.
O=C(CCl)Nc1ccc2c(c1)OCO2,102,105,104,108,99,1.2*,82,0,91,0
NC(=O)C1CCN(c2nc(-c3ccccc3F)cs2)CC1,.,.,.,.,.,7.5*,100,0,103,0
Cc1ccc(NC(=O)COC(=O)c2cc(Cl)ccc2Cl)c(Br)c1,100,91,95,88,99,1.3*,97,0,87,0
COCc1cc(N2CCOCC2)nc(-c2ccccc2)n1,99,103,102,89,102,0,.,.,.,.
Cc1ccc(C(=O)N2CCC3(CC2)Oc2ccc(Cl)cc2C(=O)C32CC(c3cccnc3)=NO2)s1 (stereo not given),100,94,100,102,98,0,111,0,127,0
CC(NC(=O)c1ccccc1)c1nc2ccccc2n1Cc1ccc(C#N)cc1 (stereo not given),105,99,102,99,99,0,.,.,.,.
CCc1ccc(N(CC(=O)NC2CC2)S(=O)(=O)c2ccc(C)cc2)cc1,104,98,99,101,96,3,.,.,.,.
Cc1ccc(-c2c[n+](CC(=O)Nc3ccccc3C)c3n2CCC3)cc1,97,106,101,96,96,0,103,0,92,0
CC(=O)c1cccc(NC(=O)C(C)OC(=O)c2cc(=O)[nH]c3ccccc23)c1 (stereo not given),101,96,103,98,96,0,.,.,.,.
Cc1ccc(NC(=O)CCCN2C(=O)c3cccc4cccc(c34)C2=O)cc1,100,96,101,98,104,0,.,.,.,.
COc1ccc(CCC(=O)N/N=C\c2cccs2)cc1,111,108,108,92,112,0,.,.,.,.
CN(Cc1ccc(Cl)cc1Cl)C(=O)CCNC(=O)c1ccco1,93,89,93,89,96,0,.,.,.,.
SMILES,MEP2-GFP yeast,LAP4 TOR yeast,AGP1-GFP MLPCN,CIT2-GFP yeast,RPL19A-GFP yeast,Efflux pump inh,Yeast cmpd fluor,CaMdr1 efflux inh,CaCdr2 efflux inh,CaCdr1 efflux inh
CSc1ccc(/C=C2\C(=N)N3N=C(CC(=O)N4CCCCC4)SC3=NC2=O)cc1,101,92,97,102,98,0,.,.,.,.
COc1ccc(CNC(=O)c2cc3c(s2)CN(Cc2ccccc2)C3)cc1,100,96,104,102,103,0.5*,99,0,100,0
NCCCn1c(C(=O)c2ccc(Cl)cc2)c2ccc([N+](=O)[O-])cc2[n+]1[O-],112,113,96,100,105,0,.,.,.,.
C/C(=N\NC(=O)c1nnn(-c2nonc2N)c1CSc1ccccc1)c1ccc2c(c1)OCO2,104,97,105,103,101,1.0*,105,0,119,0
COc1cccc(-c2nc(CS(=O)CC(=O)NCCc3ccc(C)cc3)c(C)o2)c1 (stereo not given),101,109,99,99,95,0,.,.,.,.
COC(=O)c1cc(-c2ccc(Br)cc2)c2c(=O)n(C)c(=O)n(C)c2n1,106,93,101,102,104,0,.,.,.,.
COc1ccccc1C(=O)NC(=Nc1nc2ccccc2o1)NC(=O)c1ccccc1OC,95,104,89,.,95,0,.,.,.,.
C=CCn1c(=O)[nH]c2nc3cc(N=CN(C)C)c(C)cc3nc2c1=O,108,111,112,116,106,1.7*,147,0,87,0
NC(=O)c1ccccc1NC(=O)c1ccc2c(c1)OCO2,99,94,96,91,98,0,.,.,.,.
